This note sets out measurements from the antibiotic and cytotoxicity screens of Wong et al. (2023).

Out of some 39,000 compounds screened, about 1,500 (3.8%) were called active. Shown is part of a subset that was picked to be rich in actives.

This test relates to HSkMC (human skeletal muscle cells). The experiment in a line: cytotoxicity call (relative viability < 0.9). As to conditions: 10 µM.
On to `Cn1cc(N2C[C@]3(CNCCOC3)OCC2=O)cn1`, for which the cytotoxicity call is “inactive”.
With `Oc1cc(O)c2c(c1)OC(c1cc(O)c(O)c(O)c1)C(O)C2c1c(O)cc(O)c2c1OC(c1cc(O)c(O)c(O)c1)C(O)C2c1c(O)cc(O)c2c1OC(c1cc(O)c(O)c(O)c1)C(O)C2` (stereo unspecified), the cytotoxicity call was “inactive”.
As for `C[C@@H]1CN([C@H](C)CO)C(=O)Cc2cc(NC(=O)Nc3ccc(C(F)(F)F)cc3)ccc2O[C@@H]1CN(C)Cc1ccc(C(F)(F)F)cc1`, the cytotoxicity call was “active”.
`C[C@@H]1CN([C@@H](C)CO)S(=O)(=O)c2ccc(-c3ccc(C(=O)N(C)C)cc3)cc2O[C@H]1CN(C)C(=O)Cc1ccccn1`: the cytotoxicity call is “inactive”.
Under `COC(=O)C(CC#Cc1ccc2c(c1)[C@]1(C(=O)N2)[C@H](c2ccc(OCCO)cc2)N2[C@H](c3ccccc3)[C@H](c3ccccc3)OC(=O)[C@H]2[C@@H]1C(=O)N1CCc2cc(OC)c(OC)cc2C1)C(=O)OC` stands “inactive”; under `COc1cc(Nc2c(C#N)cnc3cc(OCCCN4CCN(C)CC4)c(OC)cc23)c(Cl)cc1Cl`, “inactive”; under `C[C@@H]1CN([C@@H](C)CO)C(=O)c2cc(NC(=O)Nc3ccc(F)cc3)ccc2O[C@@H](C)CCCCO[C@@H]1CN(C)Cc1ccc2c(c1)OCO2`, “inactive”.
As for `CN(C)C/C=C/C(=O)Nc1ccc(C(=O)Nc2cccc(Nc3ncc(Cl)c(-c4c[nH]c5ccccc45)n3)c2)cc1`, the entry is “active”; as for `C[C@@H]1CN([C@@H](C)CO)C(=O)c2c(c3ccccc3n2C)-c2ccccc2CO[C@@H]1CN(C)Cc1ccc(C(F)(F)F)cc1`, “inactive”.
For the compound `COCC#Cc1ccc2c(c1)O[C@H](CN(C)S(=O)(=O)c1cccc(F)c1)[C@@H](C)CN([C@@H](C)CO)S2(=O)=O`, the cytotoxicity call was “inactive”.
Under `C[C@H](CO)N1C[C@H](C)[C@H](CN(C)Cc2ccc(-c3ccccc3)cc2)Oc2ccc(NC(=O)C3CCCCC3)cc2CC1=O` stands “inactive”; under `C[C@H]1CN([C@@H](C)CO)C(=O)c2cc(NS(=O)(=O)c3ccc(Cl)cc3)ccc2O[C@H]1CN(C)Cc1ccc(-c2ccccc2)cc1`, “inactive”.
`CCOC(=O)c1cn2cn[nH]c2nc1=O`: the cytotoxicity call is “inactive”.
Under `CCC(C)C(N)C(=O)O` (stereo unspecified) stands “inactive”.
With `CS(=O)(=O)CCNCc1nc(-c2ccc3ncnc(Nc4ccc(OCc5cccc(F)c5)c(Cl)c4)c3c2)cs1`, the cytotoxicity call is “active”.
Regarding `C[C@H](CO)N1C[C@H](C)[C@@H](CN(C)C(=O)Nc2ccc(F)cc2)Oc2ccc(NC(=O)Cn3cnnn3)cc2CC1=O`, the cytotoxicity call was “inactive”.
Regarding `C[C@@H]1CN([C@@H](C)CO)C(=O)c2cc(NC(=O)Cn3cnnn3)ccc2O[C@@H]1CN(C)Cc1ccccc1`, the cytotoxicity call was “inactive”.
`CCC1C=C2C(=O)OC(=O)C2CC2=C(C(=O)OC2=O)C(OC(C)=O)C1CC` (stereo unspecified): the cytotoxicity call was “inactive”.
As for `C[C@H](CO)N1C[C@H](C)[C@H](CN(C)Cc2ccc(C(F)(F)F)cc2)Oc2c(NC(=O)Nc3ccc4c(c3)OCO4)cccc2C1=O`, the entry is “inactive”.
